In PubChem BioAssay AID485344 (National Center for Advancing Translational Sciences (NCATS), 2010):
The whole screen tested about 340,000 compounds, of which about 6,900 (2%) were called active. No stated cut-off is given here; in the data, active means inhibition above about 30%; inactive means below that, where a call was filed. What follows is part of a selection rich in actives, with near analogues and random picks from the rest.

target: D(2) dopamine receptor (Homo sapiens) (UniProt P14416); assay: HTS Assay for Allosteric Antagonists of the Human D2 Dopamine Receptor: Primary Screen for Antagonists; conditions: HEK293 TREx D2 cells, calcium flux, dopamine EC80; at 10 µM; active compounds read high; further: 0% is about no effect
Method in brief: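 Dopamine at EC80 is the agonist stimulus; test compounds precede it by 180 s. Calcium flux read kinetically in a force-coupled, inducible HEK293 T-REx D2 cell line.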

Chain of D(2) dopamine receptor (Homo sapiens) (P14416 whole entry, looked up): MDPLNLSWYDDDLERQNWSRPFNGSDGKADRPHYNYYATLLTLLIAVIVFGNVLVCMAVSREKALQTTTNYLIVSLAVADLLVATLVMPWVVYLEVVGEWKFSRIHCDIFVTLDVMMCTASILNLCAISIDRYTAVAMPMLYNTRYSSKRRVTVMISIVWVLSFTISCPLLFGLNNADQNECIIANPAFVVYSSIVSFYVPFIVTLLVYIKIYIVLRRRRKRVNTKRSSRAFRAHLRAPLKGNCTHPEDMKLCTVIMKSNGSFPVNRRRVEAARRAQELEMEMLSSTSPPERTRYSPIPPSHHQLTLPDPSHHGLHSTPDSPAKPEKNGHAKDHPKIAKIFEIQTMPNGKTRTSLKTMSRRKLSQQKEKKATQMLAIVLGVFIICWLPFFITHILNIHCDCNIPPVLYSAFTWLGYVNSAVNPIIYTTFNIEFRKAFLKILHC

| Compound | inhibition |
| --- | --- |
| CCOC(=O)CN1C(=O)C(=O)c2cc(C)ccc21 | 37% (active) |
| COc1ccc(C(C)(C)C)cc1NC(=O)CCN1C(=O)C2CCCCC2C1=O (stereo not given) | 11.5% (inactive) |
| CC1(C)O[C@@H]2[C@H](O1)[C@@H](CO)O[C@H]2n1c(N2CCCCC2)nc2c(N)ncnc21 | 15.7% (inactive) |
| Cc1noc(C)c1C(=O)NCC1COc2ccccc2O1 (stereo not given) | 42% (active) |
| COc1ccc(-c2c(-c3cc(OC)cc(OC)c3)n(C)c3ccc(-c4ccn[nH]4)cc23)cc1 | -12.7% (inactive) |
| CCn1c(SCC(=O)Nc2nccs2)nnc1-c1ccco1 | 83% (active) |
| S=C(NN=C1CCN(Cc2ccccc2)CC1)NC1CCCCC1 | 5.59% (inactive) |
| Cc1ccc(S(=O)(=O)N(C)C)cc1NC(=O)CN1c2cccc3cccc(c23)S1(=O)=O | 37% (active) |
| CS(=O)(=O)c1ccc2nc(NC(=O)CN3CCCCCC3)sc2c1 | -16.3% (inactive) |
| Cc1ccc2nc(NC(=O)CSc3nc(=O)n(CCCN(C)C)c4c3CCC4)sc2c1 | 7.56% (inactive) |
| O=C(CCNC(=O)c1ccc(Cl)cc1)NC1CCCc2ccccc21 (stereo not given) | -3.04% (inactive) |
| Cc1ccc(-c2nc(CSCC(=O)NC3CCN(Cc4ccccc4)CC3)c(C)o2)cc1 | 47.3% (active) |
| CCCn1nc(C(=O)NNC(=O)CSCC(=O)Nc2cc(C)on2)c2ccccc2c1=O | 5.99% (inactive) |
| Cc1cc(C(=O)NC2CC(C)(C)Cc3c2cnn3-c2ccccc2)n[nH]1 (stereo not given) | -16% (inactive) |
| CC(=O)Nc1ccc(S(=O)(=O)N2CCC(C(=O)N[C@@H](Cc3ccccc3)C(=O)O)CC2)cc1 | -23.4% (inactive) |
| COc1cc(CN2CCN(Cc3ccc(C)cc3)CC2)c([N+](=O)[O-])cc1OC | 88.1% (active) |
| CC1CCN(CC(O)COc2ccc(C(=O)c3ccccc3)cc2)CC1 (stereo not given) | 2.36% (inactive) |
| C[C@H]1[C@H]2c3nc4ccccc4n3C[C@H]1ON2C1CCCCC1 | 31% (active) |
| CCOc1ccc(CC(=O)NC2CCN(Cc3ccccc3)CC2)cc1 | 7.65% (inactive) |
| Cc1c(NC(=O)C(C)Oc2cccc(Cl)c2)c(=O)n(-c2ccccc2)n1C (stereo not given) | -1.16% (inactive) |
| c1cnc(N2CCN(c3ccc4ccccc4n3)CC2)nc1 | -7.91% (inactive) |
| Cc1ccc(S(=O)(=O)N2CCN(C(=O)CSc3cc(C)ccc3C)CC2)c(C)c1 | 12.2% (inactive) |
| Cc1sc2nc(CSCC(=O)NC3CCCCC3)[nH]c(=O)c2c1C | 7.49% (inactive) |
| CCC(C)N(C(=O)CSc1nnnn1-c1ccccc1OC)C1CCS(=O)(=O)C1 (stereo not given) | -18.8% (inactive) |

| Compound | inhibition |
| --- | --- |
| CCN(CC(=O)Nc1cccc(S(=O)(=O)N2CCCCC2)c1)Cc1ccccc1 | 0.844% (inactive) |
| CS(=O)(=O)N(CC(O)Cn1c2ccccc2c2ccccc21)c1cccc2ccccc12 (stereo not given) | 31.2% (active) |
| COc1ccccc1OC(C)C(=O)Nc1ccc(S(=O)(=O)Nc2nccs2)cc1 (stereo not given) | -2.37% (inactive) |
| COc1cc2[nH]c(=O)n(CCC(=O)NC3CCN(Cc4ccccc4)CC3)c(=O)c2cc1OC | -8.24% (inactive) |
| CCCCCCSc1ccc([C@@H]2[C@@H]3C(=O)N(CC)C(=O)[C@@H]3[C@]3(C(=O)OC)CCCCN23)cc1OC | 6.12% (inactive) |
| CCOC(=O)N1CCN(C(=O)c2ccccc2N(Cc2ccccc2)S(=O)(=O)c2ccc(OC)cc2)CC1 | -13.3% (inactive) |
| CC(=O)Nc1ccc(OCC(O)CN2CCN(c3ccccc3Cl)CC2)cc1 (stereo not given) | 76.3% (active) |
| O=C(COc1ccccc1O)NC1CCCC1 | 1.67% (inactive) |
| CCOC(=O)CN(Cc1ccc(OC)c(OC)c1)S(=O)(=O)c1ccc(OC)cc1 | -14% (inactive) |
| Cc1ccc(C2C3=C(Nc4[nH]n(-c5ccccc5)c(=O)c42)c2ccccc2C3=O)cc1 (stereo not given) | -28.5% (inactive) |
| O=c1ccc(S(=O)(=O)N2CCCC2)cn1Cc1nc(-c2ccccc2)no1 | 15.2% (inactive) |
| CC1CCCC(NC(=O)c2cc(-c3ccncc3)nc3ccccc23)C1C (stereo not given) | -1.15% (inactive) |
| CCC(=O)c1ccc(OCC(=O)Nc2ccc(N3CCCCC3)cc2)cc1 | 19% (inactive) |
| O=[N+]([O-])c1ccccc1/C=C/CN1CCCC(CO)C1 (stereo not given) | 35.4% (active) |
| CCOC(=O)CNC(=O)CSc1nnc(COc2ccc(Cl)cc2)n1CC | 32.9% (active) |
| O=C(CN1C(=O)CCC1=O)Nc1ccc(S(=O)(=O)N2CCOCC2)cc1 | 10.1% (inactive) |
| CC(=O)N/C(=C/c1ccc(Cl)cc1)C(=O)NCCc1c[nH]c2ccccc12 | 31% (active) |
| COc1ccccc1CNC(=O)CCCN1C(=O)NC2(CCCC2)C1=O | 0.109% (inactive) |
| COc1ccc(N2CCN(Cc3nnc(-c4ccccc4)o3)CC2)cc1 | 9.11% (inactive) |
| CNC(=O)C1CC(=O)N(c2ccc(OCC(=O)Nc3ccccc3C)cc2)C1 (stereo not given) | 12.9% (inactive) |
| CC(=O)c1ccc(S(=O)(=O)Nc2ccc(-c3ccc4nncn4n3)cc2)cc1 | 12.5% (inactive) |
| O=C(Nc1ncccc1O)c1ccc(S(=O)(=O)N2CCCC2)cc1 | -6.12% (inactive) |
| CCOc1ncccc1C(=O)Nc1ccc(S(=O)(=O)Nc2nc(C)cc(C)n2)cc1 | -33.5% (inactive) |
| Cc1ccc(NC(=O)Cc2nc(COC(=O)C(C)NS(=O)(=O)c3ccc(C)cc3)cs2)cc1 (stereo not given) | 2.42% (inactive) |

| Compound | inhibition |
| --- | --- |
| O=C(COC(=O)c1cc(=O)[nH]c2ccccc12)NCc1cccc(Cl)c1 | -19.7% (inactive) |
| CC(C)Cc1nnc(NC(=O)CCNC(=O)c2ccccc2Cl)s1 | -3.78% (inactive) |
| CCCCOCCCNC(=O)c1ccccc1OCC | -16% (inactive) |
| CCOCCCNCc1cc(Br)ccc1OCC | 6.96% (inactive) |
| O=C(NCCc1ccco1)C(=O)NCCC1CCCCN1S(=O)(=O)c1ccccc1 (stereo not given) | -16% (inactive) |
| O=C(Cc1ccc(Cl)cc1)NC1CCS(=O)(=O)C1 (stereo not given) | -2.94% (inactive) |
| CCOc1ccccc1-c1nc(CN2CCC(C(=O)N3CCOCC3)CC2)c(C)o1 | -1.66% (inactive) |
| O=C(O)c1ccc(Cn2c(=S)[nH]c3cc(Cl)ccc3c2=O)cc1 | -1.7% (inactive) |
| O=C(Nc1ccccc1N1CCOCC1)c1ccncc1 | -22.1% (inactive) |
| O=C(Nn1cnc2ccccc2c1=O)c1ccccc1 | 31.2% (active) |
| CCc1nnc(NC(=O)c2ccc(S(=O)(=O)NC3CCCCC3)cc2)s1 | -18.8% (inactive) |
| CC1CCN(C(=O)COC(=O)CCC(=O)c2cccs2)CC1 | 24% (inactive) |
| COc1ccccc1-c1cc(C(=O)NCCCn2ccnc2)no1 | 45.9% (active) |
| Oc1ccc(CN2CCN(c3ncccn3)CC2)cc1 | 84.3% (active) |
| CC(CN1CCOCC1)OC(=O)c1ccc(C(C)(C)C)cc1 (stereo not given) | 70.8% (active) |
| CCCCn1c(N)c(N(CC(C)C)C(=O)CSc2ccc([N+](=O)[O-])cc2)c(=O)[nH]c1=O | 6.25% (inactive) |
| CCOc1ccc2oc(C(=O)N(CC)CC(=O)Nc3ccc(NC(C)=O)cc3)c(C)c2c1 | -21.5% (inactive) |
| CCCc1nnc(NC(=O)CN2C(=O)c3ccccc3S2(=O)=O)s1 | 2.63% (inactive) |
| N#CCC(=O)Nc1ccc(C(=O)OCC(=O)Nc2sc3c(c2C#N)CCCC3)cc1 | -5.79% (inactive) |
| CN(c1ccccc1)S(=O)(=O)c1cccc(NC(=O)Cc2ccc(Cl)cc2)c1 | -11.8% (inactive) |
| CCN(CC(=O)NCc1cccs1)C(=O)/C=C/c1ccc(C)cc1 | 0.23% (inactive) |
| O=C1CN(C(=O)CN2C(=O)NC3(CCCCC3)C2=O)c2ccccc2N1 | 3.68% (inactive) |
| C[C@H](NC(=O)c1ccccc1Cl)C(=O)OCC(=O)N1CCN(c2ccccc2)CC1 | 8.27% (inactive) |
| Cc1csc2nc(COC(=O)c3cccc(N(C)C)c3)cc(=O)n12 | -21.3% (inactive) |

| Compound | inhibition |
| --- | --- |
| O=C(OCc1nnc(-c2ccccc2)o1)c1cc(=O)[nH]c2ccccc12 | 6.34% (inactive) |
| CN(CCC(=O)Nc1cc(S(=O)(=O)N(C)C)ccc1Cl)CC(=O)Nc1ccc(F)cc1 | 50.6% (active) |
| COc1cc(C(=O)NC2CCN(Cc3ccccc3)CC2)cc(Cl)c1OC(C)C | 47.6% (active) |
| COc1cccc(NC(=O)CN(C)C(=O)c2cc(C3CC3)nn2-c2ccccc2)c1 | -0.486% (inactive) |
| COc1ccc(Cl)cc1NC(=O)COc1ccc2c(c1)OCO2 | 7.9% (inactive) |
| CCN(CC)S(=O)(=O)c1cc(C(=O)Nc2cc(S(=O)(=O)N3CCOCC3)ccc2N2CCCC2)ccc1F | -9.39% (inactive) |
| CC(C)N(C(=O)Cn1cc(SCC(=O)N2CCCC2)c2ccccc21)C(C)C | 13.5% (inactive) |
| Cc1ccc(S(=O)(=O)Nc2nc3ccccc3s2)cc1[N+](=O)[O-] | -1.44% (inactive) |
| COc1ccc(Cn2c(=S)[nH]c3cc(C(=O)N4CCCCC4)ccc3c2=O)cc1 | -3.83% (inactive) |
| Cc1cc(NC(=O)c2cnn3cccnc23)n(-c2ccccc2)n1 | 5.9% (inactive) |
| Cc1cccc(-c2ncc(CN3CCC(CO)(CCCc4ccccc4)CC3)cn2)c1 | 6.88% (inactive) |
| CCOc1ccc(C(O)Cn2c(=N)n(CCN3CCCCC3)c3ccccc32)cc1 (stereo not given) | -7.44% (inactive) |
| COCC(=O)Nc1c(C(=O)N2CCCC2)oc2ccccc12 | -20% (inactive) |
| Cn1c(N)c(C(=O)COC(=O)/C=C/c2cccc(C(F)(F)F)c2)c(=O)n(C)c1=O | -16.8% (inactive) |
| CCCn1c(N)c(C(=O)CSc2nnc3n2CCCCC3)c(=O)[nH]c1=O | 3.63% (inactive) |
| COc1cc2ccccc2cc1C(=O)Nc1ccncc1 | 5.03% (inactive) |
| Cc1ccc(S(=O)(=O)CCC(=O)OCC(=O)NCCc2ccc(S(N)(=O)=O)cc2)cc1 | -1.28% (inactive) |
| Cc1cc(OCCN2CCCC2)ccc1C(C)C | -8.05% (inactive) |
| CCCCc1ccc(NC(=O)CN2C(=O)NC(Cc3ccccc3)C2=O)cc1 (stereo not given) | 16.7% (inactive) |
| Cc1ccc2[nH]c3c(c2c1)CN(C(=O)CN1CCN(c2ccccc2)CC1)CC3 | 4.69% (inactive) |
| CSCCC(NC(=O)c1ccccc1)C(=O)N1CCN(Cc2ccc(Cl)cc2)CC1 (stereo not given) | -14.3% (inactive) |
| COc1ccc(-c2nc3ccccc3c(=O)n2CCc2ccc(O)cc2)cc1 | -13.4% (inactive) |
| O=S(=O)(c1ccc(Br)cc1)c1nc(-c2ccccc2)oc1NCc1cccnc1 | 9.02% (inactive) |
